Screens: PubChem, National Center for Advancing Translational Sciences (NCATS)
Only some compounds are listed: those with a hit (about 8.1% of all), similar ones and a draw of the others.
RORg inh – inhibitors of mouse ROR gamma transcriptional activity | actives 5.4% (n = 310,000) | Potency, µM (highest dose often 53.6 µM), actives largely listed as inhibitors | AID 2551 | P51450 | Drosophila S2 Gal4-RORgamma UAS-luciferase reporter, 20 h; further: nearly all actives have a fitted effect of over 60% in size
Target sequence (P51450 whole entry, looked up, the tested form may be a part): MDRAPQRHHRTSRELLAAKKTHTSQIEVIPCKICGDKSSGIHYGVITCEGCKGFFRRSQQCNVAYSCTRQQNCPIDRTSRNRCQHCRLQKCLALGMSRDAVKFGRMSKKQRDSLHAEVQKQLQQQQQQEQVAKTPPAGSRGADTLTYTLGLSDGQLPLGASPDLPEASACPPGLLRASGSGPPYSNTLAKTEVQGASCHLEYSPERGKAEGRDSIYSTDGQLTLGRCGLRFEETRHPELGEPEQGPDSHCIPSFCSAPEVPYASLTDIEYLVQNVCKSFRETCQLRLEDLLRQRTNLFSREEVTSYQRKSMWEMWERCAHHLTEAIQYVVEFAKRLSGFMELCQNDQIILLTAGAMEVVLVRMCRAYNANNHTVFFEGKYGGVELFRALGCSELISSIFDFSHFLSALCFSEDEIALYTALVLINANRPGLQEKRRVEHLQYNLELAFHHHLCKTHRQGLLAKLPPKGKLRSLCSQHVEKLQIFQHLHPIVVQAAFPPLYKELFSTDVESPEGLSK
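Stable Schneider cell line, Gal4 DNA-binding domain fused to ROR gamma, UAS-luciferase. Cmpd 1 hr RT → CuSO4 700 uM final → 20 hr RT → luciferase reagent 10 min → luminescence.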
PINK1 expr mod – changes PINK1 expression; Potency, µM (titrated, usually from 76.6 µM), most hits filed as activators; actives 0.2% (n = 410,000); AID 624263; PINK1 immunofluorescence, high-content cytometry, 24 h; active means well fitted activation curve with a large enough effect; inconclusive means small, poorly fitted or top-dose-only effect; cell line not stated here; further: nearly all actives have a fitted effect of over 65% in size
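Measures PINK1 amount and localization on or inside mitochondria by immunofluorescence. Stable cells get compounds at 5 concentrations for 24 hours before fixation and staining; CCCP controls included.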
Sfp inh – Sfp phosphopantetheinyl transferase inhibition. Q9F4F7. Biochemical Sfp PPTase activity, qHTS. Potency, µM, usual class: inhibitors. actives 3.5% (n = 310,000). AID 1490;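 further: the enzyme is Sfp with the accession as filed and its product quenches rhodamine fluorescence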
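Reaction rates are the 30-min fluorescence difference (ex 525, em 598 nm) in wells containing 15 nM Sfp, 5 uM rhodamine-CoA and 12.5 uM BHQ-2-YbbR at pH 7.6 with 10 mM MgCl2.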
Epigenetic derep – regulators of epigenetic silencing causing reporter derepression in mouse cells; murine LDR cells, GFP reporter derepression, 30 h; Potency, µM (series often up to 53.9 µM), actives largely listed as activators; actives 0.2% (n = 280,000); AID 1865; further: nearly all actives have a fitted effect of over 60% in size
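Derepression of a silenced CMV-GFP reporter in murine LDR cells is scored by enumerating GFP-positive cells with a laser-scanning microplate cytometer after 30 hours of treatment at 37 C.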
ClpP mod – qHTS Assay for Activators of ClpP. purified B. subtilis ClpP, FRET peptide cleavage, 20 min. actives 1.9% (n = 340,000). ATP-dependent Clp protease proteolytic subunit (Bacillus subtilis (strain 168)), P80244. Potency, µM (titrated, usually from 57.5 µM); active means well fitted falling curve with a large enough effect; inconclusive means small, poorly fitted or top-dose-only effect; inactive means no such curve, though single readings can be large or run the other way; further: the source files actives as falling curves though it sought activators and does not explain the sign; nearly all actives have a fitted effect of over 65% in size
Target sequence (P80244 whole entry, looked up): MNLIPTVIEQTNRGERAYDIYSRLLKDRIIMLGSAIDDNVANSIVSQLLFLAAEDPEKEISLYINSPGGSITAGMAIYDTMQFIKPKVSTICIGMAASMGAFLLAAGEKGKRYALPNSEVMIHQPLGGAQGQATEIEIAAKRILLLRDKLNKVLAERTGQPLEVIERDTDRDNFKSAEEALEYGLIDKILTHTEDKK
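Purified B. subtilis ClpP, 10 microg/mL final in Tris/HCl pH8 with KCl, BSA, glycerol and Tween-20, cleaved an Abz/nitrotyrosine-quenched decapeptide. Fluorescence (ex 320, em 430) was read at 0 and 20 min at room temperature. Delta was normalized to 5.8 microM ADEP and DMSO/no-enzyme controls.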
Gal4-VP16 FLuc – Gal4-VP16 reporter inhibition counter-screen. Drosophila S2 Gal4-VP16 UAS-luciferase, luminescence, 20 h. AID 2546. Potency, µM (titrated, usually from 53.6 µM), usual class: inhibitors. actives 3.5% (n = 310,000);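 further: Gal4-VP16 expression switched on by copper sulfate through the metallothionein promoter; nearly all actives have a fitted effect of over 50% in size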
A number is an active result; 0 = inactive; ? = inconclusive; - = not tested or not shown; [ ] = another dose, or the depositor's remark. Unless noted, the call rests on the fitted dose curve; in most records, active means well fitted curve in the direction sought with a large enough effect; inconclusive means small, poorly fitted or top-dose-only effect, or another doubt; inactive means no such curve, though single readings can be large; an effect the other way counts as inactive or inconclusive.

SMILES	RORg inh	PINK1 expr mod	Sfp inh	Epigenetic derep	ClpP mod	Gal4-VP16 FLuc
O=C(Nc1nc2ccccc2n1Cc1ccccc1)c1ccco1	2µM	0	0	0	0	2.5µM
Cc1ccc(-c2csc3nnc(SCC(=O)N4CCN(Cc5ccccc5)CC4)n23)cc1	0	0	0	0	0	0
Cc1ccc(C)c(CN2C(=O)c3ccccc3S(=O)c3ccc(C(=O)N4CCN(c5cccc(Cl)c5)CC4)cc32)c1 (stereo not drawn)	-	0	-	0	0	-
COc1ccccc1/C=C/c1nc2ccccc2[nH]1	-	0	-	-	0	-
C=CCNC(=S)N/N=C(\C)c1ccc(-n2ccnc2)cc1	3.2µM	0	0	0	0	7.1µM
Cc1ccc(Cn2c(C)c3cnn(CC(=O)N4CCN(c5cc(C)ccc5C)CC4)c(=O)c3c2C)cc1	-	0	-	0	?	-
COc1cc(C(=O)N2CCN(c3ncnc4sc(C)c(C)c34)CC2)cc(OC)c1OC	?	0	0	0	0	4µM
CCOc1cccc(C2C(C(=O)c3ccc(C)o3)=C(O)C(=O)N2Cc2ccncc2)c1 (stereo not drawn)	?	0	?	0	0	0
O=C(/C=C/c1ccc(O)c(O)c1)c1ccc(O)cc1O	0	-	0	-	-	0
CCOc1cc(N2CCOCC2)c(OCC)cc1NC(=O)CN1CCc2ccccc2C1	0	0	44.7µM	0	0	0
Cc1cccc(N2CCN(C(=O)Cn3c(C)c4cnn(-c5ccccc5)c(=O)c4c3C)CC2)c1C	-	0	-	0	0	-
CCCN(CCC)C(=O)Cn1nnc2sc(-c3ccccc3)cc2c1=O	-	0	-	0	0	-
COc1cccc(NC(=S)N(CCc2ccc(OC)c(OC)c2)Cc2ccccn2)c1	?	0	0	0	-	0
COc1ccc(OC)c(-n2c(=S)[nH]c3cc(C(=O)N4CCN(c5ccccc5)CC4)ccc3c2=O)c1	11µM	0	0	0	0	0
O=C(CNc1ccccc1)N/N=C/c1ccc([N+](=O)[O-])o1	0	?	0	0	0	?
O=C(CN1CC(=O)Oc2ccccc21)OCC(=O)c1cccc(Br)c1	0	0	71µM	0	0	0
CCOC(=O)/C=C/S(=O)(=O)c1ccc(NC(C)=O)cc1	3.5µM	0	40µM	0	0	3.5µM
CCCCc1ccc(NC(=S)NCCO)cc1	?	0	0	0	-	0
Cc1cccc(N(C)C(=O)C2CCN(S(=O)(=O)c3cccc4nonc34)CC2)c1	-	0	-	0	0	-
O=C1Cc2ccccc2Sc2cc(OCCCN3CCCCC3)ccc21	0	0	0	0	0	0
Cc1c(CN2CCOc3c(cc(-c4ncc(C(F)(F)F)cc4Cl)cc3OCC3CCCO3)C2)cnn1C (stereo not drawn)	-	0	-	-	-	-
COc1ccc(-c2cc(-c3cc(OC)ccc3O)[nH]n2)cc1	?	0	0	0	0	?
CCc1ccc(NC(=O)CC2C(=O)N(c3ccc(OC)cc3)C(=O)N2Cc2cccs2)cc1 (stereo not drawn)	-	0	-	0	0	-
C/C(Cl)=C\Cn1c(NCCc2ccccc2)nc2c1c(=O)n(C)c(=O)n2C	7.1µM	0	0	0	0	3.5µM
CN(N)c1nc(C(F)(F)F)nc2ccccc12	0	0	0	0	-	0
SMILES	RORg inh	PINK1 expr mod	Sfp inh	Epigenetic derep	ClpP mod	Gal4-VP16 FLuc
Cn1cc(C(=O)c2ccc(Cl)cc2Cl)cc1C(=O)N/N=C(\N)COc1ccccc1	0.71µM	0	0	0	0	1.6µM
COc1ccccc1OCC(=O)Nc1c(C(=O)c2ccc(F)cc2)oc2ccccc12	-	0	-	0	0	-
COc1ccc(C(=O)/C=C/Nc2cccc(O)c2)cc1	10µM	-	0	0	0	2µM
CC(/C=N/NC(=O)c1ccncc1)=C\c1ccccc1	0	-	0	0	0	0
O=C(CN1CCOCC1)N/N=C/c1c(O)ccc2ccccc12	?	0	0	-	0	1.41µM
COc1ccc(CN2CCC3(CCC(CNC(=O)c4ccnn4C)O3)CC2)c(C)c1C (stereo not drawn)	-	0	-	-	-	-
O=S(=O)(Nc1ccccc1O)c1cccc2cccnc12	0	0	0	0	-	0
CC(=O)NCCNC(=O)c1cnn(-c2nccc(-c3cc(C)sc3C)n2)c1C	-	0	-	-	-	-
CCN(CC)c1ccc(N)cc1S(=O)(=O)Nc1ccccc1OC	0	0	11.2µM	0	-	0
Cc1nnc(NNS(=O)(=O)c2ccc(Cl)cc2)[nH]c1=O	0	0	45µM	0	0	0
CCCCN1C(=O)C2ON(c3ccccc3C)C(c3ccco3)C2C1=O (stereo not drawn)	0	?	0	0	0	0
Cn1cc(C(=O)c2ccc(Cl)cc2Cl)cc1C(=O)N/N=C(\N)COc1ccc(F)cc1	2.2µM	0	0	0	0	2.5µM
O=C(Nc1cccnc1)c1ccc(N2CCOCC2)c([N+](=O)[O-])c1	?	0	0	-	0	0
O=C(CCc1ccccc1)Nc1cc2c(cc1Cl)OCCO2	0	0	0	0	0	0
CCc1nnc(NC(=O)c2csc3c2CCC(C)C3)s1 (stereo not drawn)	0	-	0	0	-	0
CCc1n[nH]c(=S)n1/N=C/c1ccc(N(C)c2ccccc2)cc1	4.5µM	0	0	0	0	?
CCN1CCN(Cc2ccc(NC(=O)c3ccc(C)c(NC(=O)c4nccn4C)c3)cc2C(F)(F)F)CC1	?	0	0	0	0	?
O=C(N/N=C/c1cccs1)C(=O)Nc1cccc(Cl)c1	3.2µM	0	0	0	0	10µM
COc1cccc2cc(C(=O)N(Cc3cccs3)Cc3cccs3)c(=O)oc12	-	0	-	-	0	-
CCn1c(CSc2n[nH]c(N)n2)nc2cc(C(=O)O)ccc21	0	0	79µM	0	-	0
Cc1sc2nc(CN3CCOCC3)nc(NS(=O)(=O)c3ccccc3)c2c1C	0	0	0	0	0	0
Cc1cccc(OCCSc2nc(N)cc(N)n2)c1	?	0	45µM	0	0	0
CC(C)CN1C(=O)c2ccc(NC(=O)c3ccccc3F)cc2C1=O	0	0	0	0	32µM	0
CCOc1cc(N2CCOCC2)c(OCC)cc1NCC(=O)N1CCN(Cc2ccccc2)CC1	0	0	56.2µM	0	-	?
CCOC(=O)C1CCCCN1C(=O)c1cnn(-c2nccc(-c3cc(C)sc3C)n2)c1C1CC1 (stereo not drawn)	-	0	-	-	-	-
CCOC(=O)c1cc2c(=O)n3ccccc3nc2n(CC2CCCO2)c1=NC(=O)c1cccc(C)c1 (stereo not drawn)	-	0	-	0	0	-
COc1cccc(CN2Cc3cccc4c3[C@H](C=CC4)CC2=O)c1	-	-	-	-	0	-
Cc1sc2nc(CN(C(=O)NCc3ccccc3)C3CCCC3)[nH]c(=O)c2c1C	4.5µM	0	0	0	-	?
O=C(NCc1ccncc1)c1nc(-c2ccc(C(F)(F)F)cc2)no1	?	0	0	0	-	?
CCN(Cc1ccccc1)C(=O)c1c[nH]c2ccc(S(=O)(=O)N(C)CCC#N)cc2c1=O	0	0	0	0	32µM	0
